High-throughput results (PubChem BioAssay)
Sampled rows, rich in hits. Any-hit rate of the full collection: about 2.3%.
CHO-K1 Ca antag: nonselective inhibitor or artifact in parental CHO-K1 cells | ATP-induced calcium, Fluo-8 fluorescence | inhibition, % at 3 µM | 0.6% of 360,000 active;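 active = inhibition above a per-plate cutoff, the plate's mean sample inhibition plus 3 SD, cut at about 24% in these data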
CHRM1 PAM: human CHRM1 positive allosteric modulation. CHO-K1 hM1, Fluo-8 calcium fluorescence, ACh EC20; 0% = ACh EC20, 100% = maximal ACh. 0.088% of 360,000 active. AID 588819. activation, % at 3 µM; in the data active = activation above about 19%, passing the limit was not always enough
Target sequence (P11229 whole entry, looked up): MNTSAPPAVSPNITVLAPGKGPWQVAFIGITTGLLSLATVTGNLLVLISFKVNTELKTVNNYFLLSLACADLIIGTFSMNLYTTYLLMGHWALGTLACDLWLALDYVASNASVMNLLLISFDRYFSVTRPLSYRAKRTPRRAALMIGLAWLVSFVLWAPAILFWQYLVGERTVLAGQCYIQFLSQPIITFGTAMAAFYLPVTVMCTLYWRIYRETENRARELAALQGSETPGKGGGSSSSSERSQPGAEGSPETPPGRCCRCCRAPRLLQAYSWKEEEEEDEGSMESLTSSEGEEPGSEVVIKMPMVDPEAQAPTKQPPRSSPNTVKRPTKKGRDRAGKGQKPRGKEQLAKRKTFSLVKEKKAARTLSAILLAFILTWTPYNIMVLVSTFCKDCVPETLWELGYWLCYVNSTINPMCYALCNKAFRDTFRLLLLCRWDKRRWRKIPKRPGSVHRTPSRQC
M1 ag parental: M1 agonist counterscreen hit in parental CHO-K1 cells; Fluo-8 calcium fluorescence; scaled to maximal ATP response, vehicle zero; activation, % at 3 µM; 0.48% of 360,000 active; in the data active = activation above about 15%;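 also: untransfected CHO-K1 host cells lacking M1 receptor as counterscreen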
M1 antag: human CHRM1 antagonism; 1.3% of 360,000 active; P11229; CHO-K1 hM1, Fluo-8 calcium fluorescence, ACh EC80 antagonist; AID 588852; inhibition, % at 3 µM;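 active = percent inhibition above its own plate's cutoff, namely the mean of that plate's compound wells plus 3 SD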;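 also: peak over basal fluorescence ratio during 140 s after agonist addition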
CHRM1 agonist: human M1 muscarinic receptor agonism; P11229; CHO-K1 hM1, Fluo-8 calcium fluorescence, agonist mode; 0% DMSO, 100% acetylcholine EC100; activation, % at 3 µM; 0.33% of 360,000 active; AID 588814;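 active = activation above the run's mean compound activation plus 3 SD, cut at about 16% in these data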;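 also: peak over basal fluorescence ratio within a 140 s kinetic read after compound addition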
CHO-K1 Ca PAM: M1 PAM counterscreen hit in parental CHO-K1 cells; ATP EC20, Fluo-8 calcium fluorescence; 0% at ATP EC20, 100% at ATP max; activation, % at 3 µM; 0.02% of 360,000 active;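 active = activation above the run cutoff, the mean activation of all test compounds plus 3 SD, cut at about 40% in these data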;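 also: peak over basal fluorescence ratio in a 140 s read after ATP addition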
Each line names hits and unclear results; the compound was inactive in the other large screens.

O=C(Nc1ccccn1)c1cccs1	none
CCOc1cc(/C=C(/C#N)c2nc3ccccc3[nH]2)ccc1OCc1ccc(C(=O)O)o1	none
COC(=O)[C@]12CCCCC=C1N(Cc1cccc3ccccc13)C(=O)[C@H](CC(=O)NCCCN1CCCC1=O)C2	none (no result: CHRM1 PAM, M1 antag, CHRM1 agonist)
CCc1nc2c(OCc3ccc(OC(F)F)cc3)cccn2c1N(C)C(=O)c1ccc(OC)cc1	none
COCCNC(=O)C1(C)CCCN(C(=O)c2ccc(C(F)(F)F)cc2)C1 (stereo unspecified)	none
CSCCC(C(=O)Nc1c(C)cccc1C)N1CCN(C/C=C/c2ccccc2)CC1 (stereo unspecified)	none
COc1cc2sc3ccc(C#CC4(O)CCCCC4)cc3c(=O)c2cc1OC	none
CCOC(=O)N1CCN(C(=O)c2cc(COc3ccc4ncccc4c3)on2)CC1	CHO-K1 Ca antag 24.9
COc1cccc(COc2cc3ccccc3nc2C)c1	M1 antag 34
CCN(CC)S(=O)(=O)c1csc(C(=O)Nc2ccccn2)c1	CHO-K1 Ca antag 27.1
CC(=O)c1ccc(-c2c(CCO)sc3ccccc23)cc1	none (no result: CHRM1 PAM, M1 antag, CHRM1 agonist)
Cc1sc2ncnc(Nc3ccccc3)c2c1C	none
CN(C)C(C)(C)C#CC(O)(c1ccccc1)c1ccccc1	M1 antag 100.1
COc1ccc(C(c2c(C)n(C)n(-c3ccccc3)c2=O)c2c(C)n(C)n(-c3ccccc3)c2=O)cc1OC	none
Cc1cccnc1CN1CCN(C(=O)c2cc(COc3ccc4ncccc4c3)on2)CC1	none
CCOc1ncccc1C(=O)NC(C)CCc1ccccc1 (stereo unspecified)	M1 ag parental 19
COc1ccc(-c2cn(-c3ccccc3)c3[n+]2CCS3)cc1	M1 antag 40
COc1cc(N/C(=N/S(=O)(=O)c2ccccc2)c2ccccc2)ncn1	CHO-K1 Ca antag 25
O=c1[nH]c(=S)[nH]c2nc(-c3cccs3)cc(C(F)(F)F)c12	none
c1ccc(COc2ccc(-c3cc4nc(NCCN5CCOCC5)ccn4n3)cc2)cc1	none
CC(CCCN(C)C)C(Cc1ccccc1)c1ccccc1 (stereo unspecified)	M1 antag 80
CCOc1ccc(S(=O)(=O)c2ccc(C)cc2)c2c1no[n+]2[O-]	none
CCc1nc2ccc(C(=O)Nc3cccc(OCC(=O)N(C)C)c3)cn2c1N(C)C(=O)c1ccncc1	none
O=C(CCCCC(=O)NN=Cc1ccc2c(c1)CCC2)NN=Cc1ccc2c(c1)CCC2	none
CC1(C(=O)NCc2cccs2)Cc2c(-c3ccc4c(c3)OCO4)ccnc2O1 (stereo unspecified)	none
Cc1sc2ncnc(NCC(c3ccco3)N(C)C)c2c1C (stereo unspecified)	M1 antag 38
Cc1ccsc1C1C(C#N)=C(N)N(N(C)C)C2=C1C(=O)CCC2 (stereo unspecified)	M1 antag 39
O=C1CN(C(=O)c2cc3ccccc3oc2=O)C(c2ccc(F)cc2)c2cc(F)ccc2N1 (stereo unspecified)	CHO-K1 Ca antag 25
COc1cc(NC(=O)c2cccs2)c(C(=O)OCC(=O)c2cc(C)n(-c3ccc(F)cc3)c2C)cc1OC	M1 ag parental 17.1
O=C(CN1CCN(S(=O)(=O)c2ccc(Br)cc2)CC1)Nc1ccc2c(c1)OCO2	M1 ag parental 22
Cc1c(C(=O)NCc2ccc3c(c2)OCO3)oc2ccc(S(=O)(=O)N3CCCCC3)cc12	M1 antag 27.5
O=C(Nc1ccc(F)c(Cl)c1)Nc1nnc([C@H]2C[C@H](O)[C@@H](CO)O2)s1	none
CNC(=O)Nc1ccc2snnc2c1	CHO-K1 Ca antag 26
CCN(CC(=O)Nc1cc(S(=O)(=O)N2CCCCC2)ccc1Cl)Cc1ccccc1	CHO-K1 Ca antag 36
C/C(=N\NC(N)=S)c1ccc(-n2ccnc2)cc1	CHRM1 PAM 29
CC1CCN(CC(=O)N2CCN(c3ccccc3)CC2)CC1	none
O=C(N/N=C/c1cc2ccccc2nc1Cl)/C(=C/c1cccs1)NC(=O)c1ccccc1	none
Cc1nc2ccc(NC(=S)NC3CC3)cc2nc1C	CHO-K1 Ca antag 26.6
